Results from article PMC11006913.
Numbering of substitutions follows the chain as printed.

Columns and labels:
Test in all cases: PBM; 200 nM protein, PBS
Settings in all cases: dsDNA, one strand shown
HOXA7 [1] = target: HOXA7 (Homo sapiens, UniProt P31268 116-202)
HOXA7 [2] = target: HOXA7 (Homo sapiens, UniProt P31268 116-202, W177C)
HOXA2 [3] = target: HOXA2 (Homo sapiens, UniProt O43364 129-215, R185T)
NKX2-6 = target: T1, NKX2-6 (Homo sapiens, UniProt A6NCS4 118-204, R150C)
T1 sequence: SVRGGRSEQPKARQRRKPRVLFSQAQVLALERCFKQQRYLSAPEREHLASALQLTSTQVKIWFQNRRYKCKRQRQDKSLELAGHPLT

HOXA2 [4] = target: HOXA2 (Homo sapiens, UniProt O43364 129-215, R185K)
Sequence of HOXA2 (Homo sapiens, UniProt O43364 129-215, R185K) (O43364 129-215 R185K): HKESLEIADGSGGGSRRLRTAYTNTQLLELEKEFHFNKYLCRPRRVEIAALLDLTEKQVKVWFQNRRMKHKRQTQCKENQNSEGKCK

HOXA2 [5] = target: HOXA2 (Homo sapiens, UniProt O43364 129-215, Y150S)
Sequence of HOXA2 (Homo sapiens, UniProt O43364 129-215, Y150S) (O43364 129-215 Y150S): as the sequence (O43364 129-215 R185K) above, with Y22S, K57R counted along it

HOXA2 [6] = target: HOXA2 (Homo sapiens, UniProt O43364 129-215)
Sequence of HOXA2 (Homo sapiens, UniProt O43364 129-215) (O43364 129-215): as the sequence (O43364 129-215 R185K) above, with K57R counted along it

MSX2 [7] = target: MSX2 (Homo sapiens, UniProt P35548 130-214, R199I)
Sequence of MSX2 (Homo sapiens, UniProt P35548 130-214, R199I) (P35548 130-214 R199I): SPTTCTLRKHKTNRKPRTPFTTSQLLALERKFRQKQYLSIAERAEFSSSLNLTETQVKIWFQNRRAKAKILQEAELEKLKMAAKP

MSX2 [8] = target: MSX2 (Homo sapiens, UniProt P35548 130-214)
Sequence of MSX2 (Homo sapiens, UniProt P35548 130-214) (P35548 130-214): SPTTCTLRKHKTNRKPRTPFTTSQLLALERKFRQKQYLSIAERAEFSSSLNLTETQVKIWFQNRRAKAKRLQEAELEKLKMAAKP

MSX2 [9] = target: MSX2 (Homo sapiens, UniProt P35548 130-214, F161Y)
Sequence of MSX2 (Homo sapiens, UniProt P35548 130-214, F161Y) (P35548 130-214 F161Y): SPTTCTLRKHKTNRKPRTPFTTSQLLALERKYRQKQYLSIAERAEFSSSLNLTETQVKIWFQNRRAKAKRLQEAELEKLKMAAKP

ALX3 = ALX3 (Homo sapiens, UniProt O95076 139-225)
Sequence of ALX3 (O95076 139-225): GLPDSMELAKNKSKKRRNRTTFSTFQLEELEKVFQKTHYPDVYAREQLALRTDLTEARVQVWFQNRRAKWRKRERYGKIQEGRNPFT

PROP1 [10] = target: PROP1 (Homo sapiens, UniProt O75360 56-141)
Sequence of PROP1 (Homo sapiens, UniProt O75360 56-141) (O75360 56-141): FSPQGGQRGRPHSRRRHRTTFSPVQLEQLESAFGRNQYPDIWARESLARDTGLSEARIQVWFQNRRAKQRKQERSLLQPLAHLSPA

PROP1 [11] = target: PROP1 (Homo sapiens, UniProt O75360 56-141, R99H)
Sequence of PROP1 (Homo sapiens, UniProt O75360 56-141, R99H) (O75360 56-141 R99H): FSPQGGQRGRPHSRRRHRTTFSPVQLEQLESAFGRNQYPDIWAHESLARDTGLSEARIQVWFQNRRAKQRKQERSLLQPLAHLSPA

PROP1 [12] = target: PROP1 (Homo sapiens, UniProt O75360 56-141, F88S)
Sequence of PROP1 (Homo sapiens, UniProt O75360 56-141, F88S) (O75360 56-141 F88S): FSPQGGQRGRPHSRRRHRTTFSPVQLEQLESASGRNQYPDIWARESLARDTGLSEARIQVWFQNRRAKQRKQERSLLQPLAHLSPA

ALX1 [13] = target: ALX1 (Homo sapiens, UniProt Q15699 118-204, L144V)
Sequence of ALX1 (Homo sapiens, UniProt Q15699 118-204, L144V) (Q15699 118-204 L144V): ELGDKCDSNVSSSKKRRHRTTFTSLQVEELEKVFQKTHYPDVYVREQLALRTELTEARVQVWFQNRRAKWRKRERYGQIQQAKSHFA

ALX1 [14] = target: ALX1 (Homo sapiens, UniProt Q15699 118-204, L144R)
Sequence of ALX1 (Homo sapiens, UniProt Q15699 118-204, L144R) (Q15699 118-204 L144R): as the sequence (Q15699 118-204 L144V) above, with V27R counted along it

ALX1 [15] = target: ALX1 (Homo sapiens, UniProt Q15699 118-204)
Sequence of ALX1 (Homo sapiens, UniProt Q15699 118-204) (Q15699 118-204): as the sequence (Q15699 118-204 L144V) above, with V27L counted along it

PRRX1 [16] = target: PRRX1 (Homo sapiens, UniProt P54821 80-166, F113S)
Sequence of PRRX1 (Homo sapiens, UniProt P54821 80-166, F113S) (P54821 80-166 F113S): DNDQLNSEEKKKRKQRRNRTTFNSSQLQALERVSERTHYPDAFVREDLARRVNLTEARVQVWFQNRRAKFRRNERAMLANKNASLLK

PITX2 = PITX2 (Homo sapiens, UniProt Q99697 72-157)
CRX = CRX (Homo sapiens, UniProt O43186 26-111, R41L)
Sequence of CRX (O43186 26-111 R41L): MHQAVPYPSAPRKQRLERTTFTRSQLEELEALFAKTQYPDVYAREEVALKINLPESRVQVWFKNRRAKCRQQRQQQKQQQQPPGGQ

PRRX1 [17] = target: PRRX1 (Homo sapiens, UniProt P54821 80-166)
Sequence of PRRX1 (Homo sapiens, UniProt P54821 80-166) (P54821 80-166): as the sequence (P54821 80-166 F113S) above, with S34F counted along it

PAX4 [18] = target: T2, PAX4 (Homo sapiens, UniProt O43316 9-242, R200K)
T2 sequence: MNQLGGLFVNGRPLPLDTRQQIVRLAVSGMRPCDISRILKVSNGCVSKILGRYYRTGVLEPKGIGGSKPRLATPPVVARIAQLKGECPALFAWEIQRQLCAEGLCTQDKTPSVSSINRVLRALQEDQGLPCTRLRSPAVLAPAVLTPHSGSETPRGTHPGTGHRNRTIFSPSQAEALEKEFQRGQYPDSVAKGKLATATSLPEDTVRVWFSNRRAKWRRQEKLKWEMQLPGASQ

PAX4 [19] = target: T3, PAX4 (Homo sapiens, UniProt O43316 9-242)
T3 sequence: T2 sequence with K192R

PAX4 [20] = target: T4, PAX4 (Homo sapiens, UniProt O43316 9-242, R200Q)
T4 sequence: T2 sequence with K192Q

PAX4 [21] = target: T5, PAX4 (Homo sapiens, UniProt O43316 9-242, F177V)
T5 sequence: T2 sequence with F169V, K192R

HOXB6 [22] = target: HOXB6 (Homo sapiens, UniProt P17509 132-218, K202E)
Sequence of HOXB6 (Homo sapiens, UniProt P17509 132-218, K202E) (P17509 132-218 K202E): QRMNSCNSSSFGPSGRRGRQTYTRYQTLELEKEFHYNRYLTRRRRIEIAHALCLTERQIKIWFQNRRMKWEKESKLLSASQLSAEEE

VAX1 [23] = target: VAX1 (Homo sapiens, UniProt Q5SQQ9 86-172)
Sequence of VAX1 (Homo sapiens, UniProt Q5SQQ9 86-172) (Q5SQQ9 86-172): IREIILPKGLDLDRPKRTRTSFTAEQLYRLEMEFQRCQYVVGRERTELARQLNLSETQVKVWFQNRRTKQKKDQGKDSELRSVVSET

VAX1 [24] = target: VAX1 (Homo sapiens, UniProt Q5SQQ9 86-172, T142I)
Sequence of VAX1 (Homo sapiens, UniProt Q5SQQ9 86-172, T142I) (Q5SQQ9 86-172 T142I): as the sequence (Q5SQQ9 86-172) above, with T57I counted along it

VAX1 [25] = target: VAX1 (Homo sapiens, UniProt Q5SQQ9 86-172, K157R)
Sequence of VAX1 (Homo sapiens, UniProt Q5SQQ9 86-172, K157R) (Q5SQQ9 86-172 K157R): as the sequence (Q5SQQ9 86-172) above, with K72R counted along it

HOXB6 [26] = target: HOXB6 (Homo sapiens, UniProt P17509 132-218)
Sequence of HOXB6 (Homo sapiens, UniProt P17509 132-218) (P17509 132-218): as the sequence (P17509 132-218 K202E) above, with E71K counted along it

Sequence of HOXA7 (Homo sapiens, UniProt P31268 116-202) (P31268 116-202): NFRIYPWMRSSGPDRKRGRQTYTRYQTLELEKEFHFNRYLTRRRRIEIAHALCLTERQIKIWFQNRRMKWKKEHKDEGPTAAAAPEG
Sequence of HOXA7 (Homo sapiens, UniProt P31268 116-202, W177C) (P31268 116-202 W177C): as the sequence (P31268 116-202) above, with W62C counted along it
Sequence of HOXA2 (Homo sapiens, UniProt O43364 129-215, R185T) (O43364 129-215 R185T): as the sequence (O43364 129-215 R185K) above, with K57T counted along it

AGAATTAC
binding signal (HOXA7 [1]): 9.68 upbm affinity estimate (log intensity, higher = more binding, comparable within an allelic series) | binding signal (HOXA7 [2]): 8.8 upbm affinity estimate (log intensity, higher = more binding, comparable within an allelic series)

CCAGCTGG
binding signal (HOXA7 [1]): 8.23 upbm affinity estimate (log intensity, higher = more binding, comparable within an allelic series) | binding signal (HOXA2 [3]): 7.34 upbm affinity estimate (log intensity, higher = more binding, comparable within an allelic series) | binding signal (NKX2-6): 9.68 upbm affinity estimate (log intensity, higher = more binding, comparable within an allelic series) | binding signal (HOXA2 [4]): 10.4 upbm affinity estimate (log intensity, higher = more binding, comparable within an allelic series) | binding signal (HOXA2 [5]): 10.5 upbm affinity estimate (log intensity, higher = more binding, comparable within an allelic series) | binding signal (HOXA7 [2]): 8.36 upbm affinity estimate (log intensity, higher = more binding, comparable within an allelic series) | binding signal (HOXA2 [6]): 7.34 upbm affinity estimate (log intensity, higher = more binding, comparable within an allelic series)

GAGGGACC
binding signal (HOXA7 [1]): 8.55 upbm affinity estimate (log intensity, higher = more binding, comparable within an allelic series) | binding signal (MSX2 [7]): 9.48 upbm affinity estimate (log intensity, higher = more binding, comparable within an allelic series) | binding signal (MSX2 [8]): 9.7 upbm affinity estimate (log intensity, higher = more binding, comparable within an allelic series) | binding signal (MSX2 [9]): 9.64 upbm affinity estimate (log intensity, higher = more binding, comparable within an allelic series) | binding signal (HOXA7 [2]): 8.33 upbm affinity estimate (log intensity, higher = more binding, comparable within an allelic series)

AACTTTAT
binding signal (HOXA7 [1]): 9.71 upbm affinity estimate (log intensity, higher = more binding, comparable within an allelic series) | binding signal (ALX3): 9.63 upbm affinity estimate (log intensity, higher = more binding, comparable within an allelic series) | binding signal (HOXA7 [2]): 8.8 upbm affinity estimate (log intensity, higher = more binding, comparable within an allelic series)

CAGTGCGG
binding signal (HOXA7 [1]): 8.54 upbm affinity estimate (log intensity, higher = more binding, comparable within an allelic series) | binding signal (PROP1 [10]): 6.84 upbm affinity estimate (log intensity, higher = more binding, comparable within an allelic series) | binding signal (PROP1 [11]): 6.82 upbm affinity estimate (log intensity, higher = more binding, comparable within an allelic series) | binding signal (PROP1 [12]): 6.73 upbm affinity estimate (log intensity, higher = more binding, comparable within an allelic series) | binding signal (HOXA7 [2]): 8.37 upbm affinity estimate (log intensity, higher = more binding, comparable within an allelic series)

CCAAGCCA
binding signal (HOXA7 [1]): 8.43 upbm affinity estimate (log intensity, higher = more binding, comparable within an allelic series) | binding signal (ALX1 [13]): 6.51 upbm affinity estimate (log intensity, higher = more binding, comparable within an allelic series) | binding signal (ALX1 [14]): 6.6 upbm affinity estimate (log intensity, higher = more binding, comparable within an allelic series) | binding signal (HOXA7 [2]): 8.54 upbm affinity estimate (log intensity, higher = more binding, comparable within an allelic series) | binding signal (ALX1 [15]): 6.46 upbm affinity estimate (log intensity, higher = more binding, comparable within an allelic series)

AAGATTAG
binding signal (HOXA7 [1]): 9.43 upbm affinity estimate (log intensity, higher = more binding, comparable within an allelic series) | binding signal (PRRX1 [16]): 10.4 upbm affinity estimate (log intensity, higher = more binding, comparable within an allelic series) | binding signal (PITX2): 12.4 upbm affinity estimate (log intensity, higher = more binding, comparable within an allelic series) | binding signal (HOXA7 [2]): 8.65 upbm affinity estimate (log intensity, higher = more binding, comparable within an allelic series) | binding signal (CRX): 12.4 upbm affinity estimate (log intensity, higher = more binding, comparable within an allelic series) | binding signal (PRRX1 [17]): 12.3 upbm affinity estimate (log intensity, higher = more binding, comparable within an allelic series)

GATTACAC
binding signal (HOXA7 [1]): 9.6 upbm affinity estimate (log intensity, higher = more binding, comparable within an allelic series) | binding signal (PAX4 [18]): 10.9 upbm affinity estimate (log intensity, higher = more binding, comparable within an allelic series) | binding signal (PAX4 [19]): 11.2 upbm affinity estimate (log intensity, higher = more binding, comparable within an allelic series) | binding signal (PAX4 [20]): 11 upbm affinity estimate (log intensity, higher = more binding, comparable within an allelic series) | binding signal (PAX4 [21]): 10.3 upbm affinity estimate (log intensity, higher = more binding, comparable within an allelic series) | binding signal (HOXA7 [2]): 8.73 upbm affinity estimate (log intensity, higher = more binding, comparable within an allelic series)

AATTACCC
binding signal (HOXA7 [1]): 11.4 upbm affinity estimate (log intensity, higher = more binding, comparable within an allelic series) | binding signal (HOXB6 [22]): 9.85 upbm affinity estimate (log intensity, higher = more binding, comparable within an allelic series) | binding signal (VAX1 [23]): 12.7 upbm affinity estimate (log intensity, higher = more binding, comparable within an allelic series) | binding signal (MSX2 [9]): 13 upbm affinity estimate (log intensity, higher = more binding, comparable within an allelic series) | binding signal (VAX1 [24]): 12.5 upbm affinity estimate (log intensity, higher = more binding, comparable within an allelic series) | binding signal (HOXA7 [2]): 8.89 upbm affinity estimate (log intensity, higher = more binding, comparable within an allelic series) | binding signal (VAX1 [25]): 12.6 upbm affinity estimate (log intensity, higher = more binding, comparable within an allelic series) | binding signal (HOXB6 [26]): 11.7 upbm affinity estimate (log intensity, higher = more binding, comparable within an allelic series)
